Test results published in ChEMBL document CHEMBL1961873, “Compounds: GSK PKIS; Assays: Nanosyn kinase panel” (2012).

Key:
[1] = target: Tyrosine-protein kinase SYK (Homo sapiens) (UniProt P43405); conditions: at 1 µM
[2] = target: T1, Tyrosine-protein kinase Tec (Homo sapiens) (UniProt P42680); conditions: at 0.1 µM
T1 sequence (whole entry): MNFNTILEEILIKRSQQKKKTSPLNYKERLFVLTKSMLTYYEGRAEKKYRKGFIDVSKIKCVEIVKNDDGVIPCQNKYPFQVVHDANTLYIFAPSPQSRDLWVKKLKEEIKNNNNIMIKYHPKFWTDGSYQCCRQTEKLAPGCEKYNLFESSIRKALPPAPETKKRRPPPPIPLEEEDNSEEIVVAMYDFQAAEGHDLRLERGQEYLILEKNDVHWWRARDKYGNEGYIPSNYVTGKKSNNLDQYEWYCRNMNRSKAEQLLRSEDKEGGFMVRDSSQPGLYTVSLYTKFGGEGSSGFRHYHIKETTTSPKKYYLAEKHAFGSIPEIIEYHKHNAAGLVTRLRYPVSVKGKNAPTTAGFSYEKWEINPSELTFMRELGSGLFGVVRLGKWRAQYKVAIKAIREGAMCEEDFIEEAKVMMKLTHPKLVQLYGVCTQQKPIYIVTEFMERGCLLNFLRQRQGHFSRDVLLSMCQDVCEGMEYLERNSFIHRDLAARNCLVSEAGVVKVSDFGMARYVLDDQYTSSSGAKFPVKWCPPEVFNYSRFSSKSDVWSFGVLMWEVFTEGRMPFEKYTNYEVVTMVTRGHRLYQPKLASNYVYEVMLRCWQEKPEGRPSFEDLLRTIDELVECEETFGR

[3] = target: T1, Tyrosine-protein kinase Tec (Homo sapiens); conditions: at 1 µM
[4] = target: Angiopoietin-1 receptor (Homo sapiens) (UniProt Q02763); conditions: at 0.1 µM
[5] = target: Angiopoietin-1 receptor (Homo sapiens) (UniProt Q02763); conditions: at 1 µM
[6] = target: T2, Non-receptor tyrosine-protein kinase TNK1 (Homo sapiens) (UniProt Q13470); conditions: at 0.1 µM
T2 sequence (whole entry): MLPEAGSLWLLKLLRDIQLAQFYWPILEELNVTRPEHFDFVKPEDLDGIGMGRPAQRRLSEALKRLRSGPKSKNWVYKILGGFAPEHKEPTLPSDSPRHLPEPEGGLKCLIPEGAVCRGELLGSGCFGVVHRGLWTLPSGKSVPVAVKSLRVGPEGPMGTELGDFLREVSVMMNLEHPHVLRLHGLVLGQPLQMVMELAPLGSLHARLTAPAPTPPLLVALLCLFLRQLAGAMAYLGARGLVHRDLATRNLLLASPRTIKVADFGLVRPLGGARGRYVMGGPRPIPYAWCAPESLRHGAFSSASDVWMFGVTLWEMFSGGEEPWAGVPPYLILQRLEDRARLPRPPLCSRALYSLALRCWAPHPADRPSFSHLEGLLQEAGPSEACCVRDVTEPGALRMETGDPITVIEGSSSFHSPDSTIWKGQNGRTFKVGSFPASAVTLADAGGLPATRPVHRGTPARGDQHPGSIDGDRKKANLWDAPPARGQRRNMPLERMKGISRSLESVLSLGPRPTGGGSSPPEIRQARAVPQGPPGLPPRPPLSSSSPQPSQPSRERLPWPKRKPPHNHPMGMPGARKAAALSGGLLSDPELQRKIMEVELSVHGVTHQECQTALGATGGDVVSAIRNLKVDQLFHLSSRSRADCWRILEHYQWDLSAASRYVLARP

[7] = target: T2, Non-receptor tyrosine-protein kinase TNK1 (Homo sapiens); conditions: at 1 µM
[8] = target: Activated CDC42 kinase 1 (Homo sapiens) (UniProt Q07912); conditions: at 0.1 µM
[9] = target: Activated CDC42 kinase 1 (Homo sapiens) (UniProt Q07912); conditions: at 1 µM
[10] = target: High affinity nerve growth factor receptor (Homo sapiens) (UniProt P04629); conditions: at 0.1 µM;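 also: each value is a mean of replicate percent inhibition readings against TRKA kinase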
High affinity nerve growth factor receptor (Homo sapiens), sequence (P04629 33-796 limits assumed): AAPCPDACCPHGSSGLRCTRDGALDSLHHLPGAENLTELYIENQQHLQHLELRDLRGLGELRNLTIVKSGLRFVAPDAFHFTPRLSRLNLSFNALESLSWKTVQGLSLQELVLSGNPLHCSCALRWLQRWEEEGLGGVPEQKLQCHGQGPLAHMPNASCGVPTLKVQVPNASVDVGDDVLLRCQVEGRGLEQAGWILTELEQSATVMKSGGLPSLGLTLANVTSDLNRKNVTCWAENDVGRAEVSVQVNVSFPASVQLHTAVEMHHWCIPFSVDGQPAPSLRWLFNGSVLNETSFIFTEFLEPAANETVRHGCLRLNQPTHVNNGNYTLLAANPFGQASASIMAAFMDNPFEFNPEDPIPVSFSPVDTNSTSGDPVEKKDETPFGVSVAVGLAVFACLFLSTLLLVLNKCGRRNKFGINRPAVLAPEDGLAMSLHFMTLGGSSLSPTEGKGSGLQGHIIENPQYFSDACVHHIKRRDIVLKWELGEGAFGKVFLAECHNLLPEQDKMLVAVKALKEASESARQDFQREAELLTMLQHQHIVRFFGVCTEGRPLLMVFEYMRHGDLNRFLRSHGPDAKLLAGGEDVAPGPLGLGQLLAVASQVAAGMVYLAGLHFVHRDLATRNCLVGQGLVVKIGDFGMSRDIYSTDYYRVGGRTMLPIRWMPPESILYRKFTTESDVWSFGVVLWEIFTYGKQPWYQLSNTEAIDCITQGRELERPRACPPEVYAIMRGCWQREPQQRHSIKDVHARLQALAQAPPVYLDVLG

Angiopoietin-1 receptor (Homo sapiens), sequence (Q02763 whole entry): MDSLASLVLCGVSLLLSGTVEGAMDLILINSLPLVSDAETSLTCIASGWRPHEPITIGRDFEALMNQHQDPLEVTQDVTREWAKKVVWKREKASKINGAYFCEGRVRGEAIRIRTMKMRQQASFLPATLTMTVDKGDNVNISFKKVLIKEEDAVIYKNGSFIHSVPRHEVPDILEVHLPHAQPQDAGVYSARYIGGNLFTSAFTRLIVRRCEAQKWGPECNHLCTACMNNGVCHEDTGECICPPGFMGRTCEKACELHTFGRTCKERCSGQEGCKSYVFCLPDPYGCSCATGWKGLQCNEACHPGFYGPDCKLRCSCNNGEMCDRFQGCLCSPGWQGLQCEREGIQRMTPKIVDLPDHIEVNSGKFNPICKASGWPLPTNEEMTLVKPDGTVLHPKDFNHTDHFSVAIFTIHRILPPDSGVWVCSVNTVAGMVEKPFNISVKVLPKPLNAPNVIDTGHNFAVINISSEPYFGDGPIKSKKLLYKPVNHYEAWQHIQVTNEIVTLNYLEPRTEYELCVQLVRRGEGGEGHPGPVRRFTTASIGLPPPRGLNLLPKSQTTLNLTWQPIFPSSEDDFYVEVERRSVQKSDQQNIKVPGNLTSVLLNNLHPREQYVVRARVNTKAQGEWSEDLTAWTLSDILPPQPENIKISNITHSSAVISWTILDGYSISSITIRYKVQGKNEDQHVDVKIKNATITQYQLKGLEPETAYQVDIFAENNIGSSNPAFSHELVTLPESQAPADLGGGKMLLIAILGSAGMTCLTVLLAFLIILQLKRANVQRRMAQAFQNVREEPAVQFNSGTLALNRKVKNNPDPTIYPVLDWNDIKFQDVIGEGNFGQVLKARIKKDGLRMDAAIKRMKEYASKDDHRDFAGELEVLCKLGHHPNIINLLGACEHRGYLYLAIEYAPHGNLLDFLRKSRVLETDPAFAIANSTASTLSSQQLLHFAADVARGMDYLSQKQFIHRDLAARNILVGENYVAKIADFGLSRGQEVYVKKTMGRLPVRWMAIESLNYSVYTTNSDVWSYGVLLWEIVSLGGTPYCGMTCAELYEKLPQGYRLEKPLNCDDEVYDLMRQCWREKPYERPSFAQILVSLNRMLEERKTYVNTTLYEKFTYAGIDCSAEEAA
Activated CDC42 kinase 1 (Homo sapiens), sequence (Q07912 whole entry, looked up): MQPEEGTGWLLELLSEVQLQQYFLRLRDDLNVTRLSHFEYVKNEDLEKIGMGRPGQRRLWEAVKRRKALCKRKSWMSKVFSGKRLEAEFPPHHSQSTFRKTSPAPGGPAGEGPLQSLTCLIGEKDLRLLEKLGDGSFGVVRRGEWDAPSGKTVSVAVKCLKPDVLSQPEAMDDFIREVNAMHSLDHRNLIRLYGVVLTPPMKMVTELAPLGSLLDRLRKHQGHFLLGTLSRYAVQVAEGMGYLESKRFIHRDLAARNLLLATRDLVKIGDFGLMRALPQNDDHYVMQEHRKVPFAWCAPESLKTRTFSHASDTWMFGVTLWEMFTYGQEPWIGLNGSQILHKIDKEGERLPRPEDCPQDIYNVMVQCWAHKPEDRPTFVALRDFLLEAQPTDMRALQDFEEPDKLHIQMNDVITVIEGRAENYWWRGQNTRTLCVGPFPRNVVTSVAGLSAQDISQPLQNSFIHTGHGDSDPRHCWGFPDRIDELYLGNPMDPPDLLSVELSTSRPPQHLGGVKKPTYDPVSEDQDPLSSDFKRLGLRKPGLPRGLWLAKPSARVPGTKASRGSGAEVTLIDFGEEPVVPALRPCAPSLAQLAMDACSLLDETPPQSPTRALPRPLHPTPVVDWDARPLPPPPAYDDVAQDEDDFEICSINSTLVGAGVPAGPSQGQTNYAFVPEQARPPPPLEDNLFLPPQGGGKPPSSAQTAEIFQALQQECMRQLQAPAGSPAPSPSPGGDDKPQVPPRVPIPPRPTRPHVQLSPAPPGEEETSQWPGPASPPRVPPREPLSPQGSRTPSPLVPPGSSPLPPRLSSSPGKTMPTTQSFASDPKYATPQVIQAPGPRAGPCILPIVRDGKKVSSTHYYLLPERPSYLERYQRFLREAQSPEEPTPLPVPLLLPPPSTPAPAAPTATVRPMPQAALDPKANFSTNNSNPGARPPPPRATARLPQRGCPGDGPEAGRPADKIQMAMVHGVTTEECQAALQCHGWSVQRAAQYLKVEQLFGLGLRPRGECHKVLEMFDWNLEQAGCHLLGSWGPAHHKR

| SMILES | inhibition [1] | inhibition [2] | inhibition [3] | inhibition [4] | inhibition [5] | inhibition [6] | inhibition [7] | inhibition [8] | inhibition [9] | inhibition [10] |
| --- | --- | --- | --- | --- | --- | --- | --- | --- | --- | --- |
| Fc1ccc(-c2ncn(C3CCNCC3)c2-c2ccnc(Oc3ccc(Oc4ccccc4)cc3)n2)cc1 | 3.37% | 7.61% | 3.11% | 3.79% | 4.32% | 2.72% | 0.92% | 0.73% | 1.8% | 3.4% |
| CCc1nccc2c1nc(-c1nonc1N)n2CC | 10.7% | 1.47% | 5.82% | 2.53% | 5.08% | 0.71% | -5.44% | -0.52% | -0.83% |  |
| C#Cc1cccc(Nc2ncnc3ccc(OCCCCNCCS(C)(=O)=O)cc23)c1 | 0.39% | 5.96% | 9.84% | 5.13% | 12.5% | 2.31% | 20.9% | 2.03% | 7.01% | 2.95% |
| CCN(CC)Cc1ccc(Nc2nccc(-c3cnn4ncccc34)n2)cc1 | -0.45% | 0.83% | 3.21% | 3.9% | 12.2% | 5.27% | 32% | -0.16% | 3.2% | 2.7% |
| COc1cc(N2CCN(C(C)C)CC2)ccc1Nc1nc(Nc2ccc(F)cc2C(=O)NC[C@@H](O)CO)c2cc[nH]c2n1 | -2.57% | 1.33% | 1.93% | 2.59% | 6.08% | 14.7% | 60.5% | 3.26% | 9.35% | 3.81% |
| Nc1nccc(-c2c(-c3ccc(F)cc3)ncn2C2CCC(O)CC2)n1 (centres undefined) | 4.19% | -0.76% | 5.34% | -0.11% | 4.5% | -3.34% | 8.33% | -0.32% | 0.4% | 0.87% |
| Fc1ccc(-c2c(-c3ccncc3)nc3n2CCS3)cc1 | 1.49% | -1.67% | -0.75% | 2.27% | 4.78% | 0.74% | 2.59% | 0.57% | 1.01% | 3.03% |
| CCS(=O)(=O)c1ccc(OC)c(Nc2ncc(-c3ccccc3Cl)o2)c1 | 4.5% | 3.48% | 5.03% | 0.48% | 7.52% | 16.9% | 67.2% | 1.07% | 3.27% | 2.9% |
| COc1cccc(-n2cnc3c(N/N=C/c4ccncc4)ncnc32)c1 | -1.09% | -2.49% | 5.03% | -0.9% | 9.67% | 1.98% | 19.3% | 0.06% | 3.07% | -1.67% |
| CN(c1ccc(NC(=O)Nc2c(Cl)cccc2Cl)cc1)c1ccnc(Nc2cccc(CS(C)(=O)=O)c2)n1 | -9.25% | 10.1% | 21.4% | 64.2% | 72.1% | 59.8% | 84.1% | 1.13% | 4.21% | 49.7% |
| COc1ccc(C2=C(N3CCc4ccccc43)C(=O)NC2=O)cc1 | 2.15% | 5.51% | 6.81% | 2.29% | 3.07% | 4.3% | 13.9% | 1.51% | 2.14% | 5.01% |
| O=C(Nc1n[nH]c2nc(-c3ccc(O)cc3)c(Br)cc12)C1CC1 | 0.18% | 6.51% | 14.4% | 5.98% | 26.2% | 4.45% | 20.4% | 1.69% | 3.9% | 4.06% |
| FC(F)(F)c1cccc(Nc2nccc(-c3cnn4nc(-c5ccccc5)ccc34)n2)c1 | -6.97% | -0.76% | 4.7% | 0.12% | 4.87% | 1.51% | 8.59% | 0.76% | 1.15% | -0.16% |
| Cc1ccc(C(=O)NC2CCC2)cc1-c1ccc(C(=O)NCC2CC2)cc1 | 0.85% | 3.37% | 2.28% | 2.59% | 1.2% | -0.31% | -1.43% | 1.04% | 1.08% | -0.6% |
| O=C(NCC1CC1)c1ccc(-c2cccc(C(=O)NC3CC3)c2)cc1 | -1.45% | 2.57% | 6.01% | 2.21% | 6.47% | 1.89% | -2.48% | 0.86% | 1.39% | 4.07% |
| NS(=O)(=O)c1ccc(N/N=C2\C(=O)Nc3ccc(-c4cnco4)cc32)cc1 | -1.05% | -1.76% | 4.09% | 3.92% | 4.65% | 9.41% | 44.4% | -0.82% | 0.92% | 4.49% |
| NS(=O)(=O)c1ccc(Nc2cc(-c3ccc(O)c(F)c3)n[nH]2)cc1 | -1.99% | -1.66% | 0.4% | 2.97% | 21.7% | -4.31% | 24.3% | -1.31% | -1.02% | 5.68% |

| SMILES | inhibition [1] | inhibition [2] | inhibition [3] | inhibition [4] | inhibition [5] | inhibition [6] | inhibition [7] | inhibition [8] | inhibition [9] | inhibition [10] |
| --- | --- | --- | --- | --- | --- | --- | --- | --- | --- | --- |
| COc1cc2ncn(-c3cc(OCc4ccccc4C(F)(F)F)c(C(C)=O)s3)c2cc1OC | -5.75% | -0.08% | 5.16% | 1.54% | 8.41% | 0.64% | 23.6% | 1.52% | 3.29% | 2.3% |
| COc1cc(Nc2ncc3c(C)nc(-c4cccc(C(F)(F)F)c4)n3n2)cc(OC)c1OC | -2.22% | 3.55% | 16.9% | 2.15% | 6.29% | 15.2% | 48.8% | 0.75% | 3.69% | 2.69% |
| Cc1nnc(-c2ccc(C)c(-c3ccc(C(=O)NCc4ccc(Cl)cc4)cc3)c2)o1 | -1% | 0.01% | 0.03% | 4.45% | 6.89% | 0.68% | 5.31% | 0.65% | 0.3% | 2.65% |
| O=C1NC(=O)C(c2cccc(Cl)c2)=C1Nc1ccc(Cl)c(C(=O)O)c1 | -0.32% | 3.38% | 2.84% | 1.75% | 4.22% | 0.16% | 11% | 0.78% | 0.5% | 0.94% |
| CNC(=O)c1cncc(/C=C/c2c(C)cccc2C)c1 | -0.51% | 5.68% | 38.2% | -0.16% | 7.69% | 0.82% | 16.5% | 0.76% | 9.44% | 3.36% |
| NCc1ccc(-n2c(-c3nonc3N)nc3cnccc32)cc1 | -0.51% | 4.69% | 4.95% | 2.68% | 3.28% | 5.04% | 3.5% | 1.93% | 5.77% | 1.82% |
| COc1cc(Nc2ncc3c(C)nc(-c4cccc(Oc5ccccc5)c4)n3n2)cc(OC)c1OC | 0.13% | 2.22% | 5.31% | 1.33% | 3.09% | 4.56% | 23.8% | 0.46% | 1.9% | 2.69% |
| O=C1Nc2ccccc2/C1=C/Nc1ccc(-n2cncn2)cc1 | -1.86% | 3.72% | 5.42% | 0.76% | 4.4% | 2.41% | 14% | 0.63% | 2.83% | 6.94% |
| Clc1ccc(CNc2nccc(-c3cnn4ncccc34)n2)cc1 | 1.6% | 3.07% | 7.34% | 0.58% | 4.03% | 2.4% | 14.8% | 0.35% | 3.23% | 1.42% |
| N#Cc1ccc(Oc2nccc(-c3c(-c4ccc(F)cc4)ncn3C3CCNCC3)n2)cc1 | -3.55% | 2.34% | 5.61% | 3.13% | 8.62% | -0.15% | 2.6% | 0.82% | 2.05% | 2.46% |
| COc1cc(Nc2ncc(-c3ccccc3)o2)cc(OC)c1OC | -1.68% | -2.02% | 4.55% | 0.66% | 5.14% | 4.15% | 28.4% | 0% | 0.48% | 3.35% |
| COc1cc(C)c(N(C)C(=O)CN(C)C)cc1Nc1nc(Nc2cccc(F)c2C(N)=O)c2cc[nH]c2n1 | 1.76% | -0.85% | 1.07% | 0.26% | 2.24% | 1.97% | 6.22% | 0.62% | 0.64% | 1.62% |
| O=C(Nc1n[nH]c2nc(-c3ccco3)ccc12)C1CC1 | 1.5% | 1.47% | 3.97% | 5.28% | 10.4% | 0.16% | 1.24% | -0.07% | 0.93% | 4.04% |
| Cc1ccc(C(=O)NC(C)C)cc1-c1ccc(C(=O)NCC2CC2)cc1 | -0.36% | -2.75% | -2.37% | -0.76% | -0.28% | -4.74% | -5.58% | -0.81% | 0.35% | -0.37% |
| C/C(Nc1ccc(S(N)(=O)=O)cc1)=C1/C(=O)Nc2ccccc21 | 0.6% | -1.54% | -2.14% | 0.44% | 2.44% | -3.91% | 9.56% | -1.14% | 0.65% | 4.48% |
| COc1ccc2ncn(-c3cc(O[C@H](C)c4ccccc4Cl)c(C(N)=O)s3)c2c1 | -3.45% | -2.01% | 0.84% | 1.72% | 7.48% | 3.02% | 24.1% | 0.31% | 1.16% | 8.17% |
| COc1cc2ncn(-c3cc(OCc4cccs4)c(C(N)=O)s3)c2cc1OC | 0.32% | -0.38% | 2.67% | 4.44% | 27.3% | 10.4% | 53.9% | 3.84% | 9.04% | -0.38% |
